# Measured values taken from ChEMBL document CHEMBL4513216, “Probing the Open Global Health Chemical Diversity Library for Multistage-Active Starting Points for Next-Generation Antimalarials” (ACS Infect Dis, 2020).
# The campaign covered roughly 65,000 compounds. About 2,100 (3.2%) showed an effect of 50% or more. The median lay at about -52%. The full list was thinned out, with strong results kept by preference.
# Test system: Plasmodium falciparum
# Assay: Screen against P. falciparum Asexual Blood Stage (ABS), at 5uM
# Format: functional, Dd2
# Details: tested at 5 uM
row,SMILES,INHIBITION [%]
1,NCC1Cc2cccc(-c3nccc(N4CCC(O)CC4)n3)c2O1 (centres undefined),20.4
2,Cc1ncccc1Oc1nccnc1C1CCCN(C(C)C)C1 (centres undefined),-26.3
3,COc1cc(C(=O)Nc2nc(C)no2)ccc1OC(F)F,-35.8
4,CNC(=O)NC(=O)CN1CCCC(Cc2ccccc2OC)C1 (centres undefined),-87.4
5,CC(C)Oc1ccc(CNC(=O)NCc2ccncc2)cc1F,-9.03
6,Cc1c(C(=O)NCC2CCS(=O)(=O)C2)cnn1-c1ccccc1 (centres undefined),-29.9
7,CC(C)OCCCNC(=O)CN(c1ccc(F)c(F)c1)S(C)(=O)=O,-105
8,Cc1ccc(-c2nnc(CN3CCc4nn(C)c(=O)cc4C3)o2)cc1,-38.4
9,Cc1cnn(C2CN(CC(=O)NCCCc3ccccc3)C2)c1,-108
10,Cc1nnc(C2CCN(C(=O)c3ccc4nccnc4c3)CC2)s1,-22.7
11,NC(=O)CN1CCCC1c1cncc(Oc2ccc(Cl)cc2)n1 (centres undefined),9.38
12,Cc1ccsc1C(Cc1ccccc1)NC(=O)CNC(=O)C1CC1 (centres undefined),69.9
13,Cc1nnc2n1CCN(CCS(=O)(=O)c1ccc(Cl)cc1)C2,-194
14,Cc1cc(C)nc(Nc2cc(C)nc(C3CCN(C(=O)CO)C3)n2)n1 (centres undefined),-74.1
15,Fc1cccc(N2CCCC3(CN(Cc4nccs4)CCO3)C2)c1 (centres undefined),0.276
16,Cc1csc(N2CCCN(C(=O)C3(C#N)CCCC3)CC2)n1,63
17,Cc1ccc(OCC(=O)NS(=O)(=O)c2cccnc2)cc1C,-19.2
18,O=C(NCCO)C1(Cc2ccccc2-c2cccnc2)CCOCC1,-31.7
19,CSc1ccc(CNC2(c3ccc(F)cc3)CCOCC2)cc1,31.4
20,CN1CCC2(CC1)CC(NC(=O)c1csnn1)c1ccccc1O2 (centres undefined),-8.75
21,Cc1n[nH]c(SCCNC2CCN(c3nc4ccccc4s3)CC2)n1,-196
22,O=S1(=O)CCC(NCCn2cncc2-c2ccc3c(c2)CCCO3)C1 (centres undefined),-91.4

row,SMILES,INHIBITION [%]
1,CN1CCN(C[C@@H]2OC[C@H]3CN(Cc4cccc(F)c4)CC[C@H]32)CC1,19.2
2,CN(C)C(=O)CN1CCCC2(CCN(c3ccsc3)C2=O)C1 (centres undefined),-78.3
3,Cc1nnc(N2C[C@H]3OCC[C@H]3[C@H](C(=O)NCC3CC3)C2)s1,4.38
4,Cc1nc(-c2ccccc2)cc(C2CCNCC2)n1,57.8
5,C[C@H](O)CNc1cc(-c2ccncc2)ncn1,-170
6,CC(C)(C)c1cn(C2CCN(C3CCSC3)CC2)nn1 (centres undefined),-103
7,CNCC(=O)N1CCCC(c2nccnc2Oc2cccc(F)c2)C1 (centres undefined),55.4
8,COc1cc2c(cc1CNC(=O)C(C)n1ccnc1C(C)C)CCC2 (centres undefined),60.2
9,COc1ccc(-c2cn3c(n2)CO[C@@H](CNCc2nccn2C)C3)cc1,21.3
10,COC(=O)c1cccc(S(=O)(=O)NCC(c2ccco2)N2CCCC2)c1 (centres undefined),19.7
11,CCN1CCN(C)C(=O)C12CCN(Cc1ccsc1)CC2,-35.5
12,CN(C)S(=O)(=O)N1CCC(Oc2cccnn2)CC1,-57.2
13,CCN(CCS(=O)(=O)c1ccc(Cl)cc1)Cc1ccc(OC)c(OC)c1,-18.6
14,Cn1cc(Cl)cc1C(=O)N1CCN(Cc2cccs2)CC1,7.04
15,O=C1CC[C@H]2CN(Cc3cccnc3)CC[C@H]2N1CCc1c[nH]cn1,-154
16,CC(C)c1ncc(Cl)c(C(=O)N2CCN(C3CCCC3)CC2)n1,-16.7
17,Cc1cccc(C(C(=O)NC(C)(C)CN2CCOCC2)N(C)C)c1 (centres undefined),32
18,Cn1cc(CN2CCOC3(CCCN(c4cccc(F)c4)C3)C2)cn1 (centres undefined),-5.32
19,Cc1cc(Oc2ccccc2F)nc(C2CCCCN2)n1 (centres undefined),57.5
20,Cc1nc(-c2cccnc2)ncc1C(=O)N1CCC(C(C)N(C)C)CC1 (centres undefined),-79.6
21,O=C(c1ncoc1C1CC1)N1CCCN(CCCc2ccccc2)CC1,69.7
22,COc1cc(CNCCn2cc(C)cn2)cc2c1OCCO2,58.2

row,SMILES,INHIBITION [%]
1,O[C@@H]1CC(CNCC2CC2)(COc2cccnc2)C[C@@H]1O (some centres undefined),-24.8
2,CN(Cc1ccccc1)S(=O)(=O)N1C[C@@H](C(=O)O)[C@H](C2CC2)C1,-76.5
3,Cc1n[nH]cc1CNCC1(c2ccccc2Cl)CCOCC1,57.1
4,CN(C)c1nc(N)nc(CN2CCCC(c3ccccc3)CC2)n1 (centres undefined),54
5,N#Cc1ccc(CNc2cnn(CCN3CCOCC3)c2)cc1,-16.7
6,CSc1nccc(N2CCC(NCc3ccc4c(c3)OCO4)CC2)n1,51.4
7,Cc1ccc(CN2C[C@@H](C(=O)Nc3cccnc3)C[C@H]3OCC[C@H]32)o1,-35.4
8,CN(Cc1ccoc1)C(=O)CN1C(=O)OC(C)(C)C1=O,-47.7
9,CC(C)(C)NS(=O)(=O)c1ccccc1CNCc1ccccc1,43.3
10,CN(Cc1ccoc1)C(=O)C1(Oc2ccc(Cl)cc2)CCNCC1,66.9
11,Cc1nc(N)sc1C(=O)N[C@H]1CN(CCO)C[C@@H]1C1CC1,-82.2
12,COc1ccc(F)c(CN2CCCC3(CCN(C4CCOCC4)C3)C2)c1 (centres undefined),3.41
13,COCCOCC(=O)Nc1ccc(F)cc1C,-33.5
14,O=C(N1CCN(CCO)CC1)C1(O)Cc2ccccc2C1,-1.26
15,CC(=O)N(Cc1ncc(C(C)C)o1)C1CCN(CCn2cccn2)C1 (centres undefined),-150
16,O=C(Cc1ccsc1)N1CCC(c2noc(-c3cccnc3)n2)CC1,-53.4
17,CC(C)(NCc1cccc(C#N)c1)c1ccc2c(c1)OCO2,51.5
18,CCSc1ccccc1C(=O)NCCN1CCC(c2cccs2)CC1,30.9
19,CN(C)CC1(O)CCCN(c2noc(-c3ccccc3)n2)CC1 (centres undefined),-3.62
20,Cc1nc(C)c(C(=O)N2Cc3ccccc3OCC2Cn2ccnc2)s1 (centres undefined),-22.8
21,O=C1CC2(CCN(CC3CCOC3)CC2)c2ccccc2N1CC1CC1 (centres undefined),12.4
22,CC[C@@H](C)[C@@H](N)C(=O)Nc1cccc(-c2cnc(N(C)C)nc2)c1,-60.2

row,SMILES,INHIBITION [%]
1,CCn1cc(NC(=O)C2CCN(Cc3nc(C(C)C)no3)CC2)cn1,-86
2,COc1cc(CNCc2ccnc(N3CCCC3)c2)cc(OC)c1,61.5
3,CN(C)CC(=O)N1CC2(CCN(S(=O)(=O)c3ccccc3)C2)C1,-21
4,Cc1cnn(CCNCC(O)COc2ccc(Cl)cc2)c1 (centres undefined),-16.9
5,OC1CCN(c2ccnc(NCCc3ccccc3Cl)n2)C1 (centres undefined),61.6
6,COCCN1CC[C@@H](OC)[C@@H]1Cc1ccccc1,1.53
7,O=C(c1ccncc1)N1CCC2(CC1)CCN(C(=O)c1cccnc1)C2,-57.2
8,Cc1nccn1CCC1CCCCN1Cc1ccc2c(c1)OCCO2 (centres undefined),46.4
9,COc1cc(CCC(=O)N2CCC(c3cc4ncccc4[nH]3)CC2)on1,-0.239
10,Clc1cccc(-n2cnnn2)c1N1CCCCC1,-48.1
11,CCc1nc(C2CCCN2Cc2nc(C(C)(C)C)no2)no1 (centres undefined),-105
12,CC(C)Nc1ncnc2c1CCN(C(=O)c1ccncc1F)CC2,-7.41
13,Cc1cc(=O)n(CC(=O)NC(C)C)c(Nc2ccc(F)c(C)c2)n1,-47.4
14,CC(=O)N1CCN(c2ccccc2CNc2cc(F)cc(F)c2)CC1,14
15,Clc1cccc(C[C@@H]2NCCC[C@@H]2Nc2ccccc2)c1,88.7
16,N#Cc1cccc(C(=O)N2CCN(c3ncccn3)CC2)c1,-150
17,CCOc1c(Cl)cccc1NCc1cc(C)on1,-51.8
18,Cc1cnc(NC(=O)c2csc(NCC(C)C)n2)s1,-175
19,CCCn1ccc(C(=O)Nc2ccc3c(c2)C(C)(C)C(=O)N3C)n1,-3.4
20,C=C/C=c1\c(=C/C)oc2c(NCc3ccccc3)nc(C)nc12,3.94
21,COc1ccc2c(c1)OC1(CCN(Cc3ccc(F)cc3)CC1)CC2=O,-50.5
22,O=C(O)Cn1nc(C2CC2)c2c(-c3cccs3)ccnc21,-7.45

row,SMILES,INHIBITION [%]
1,c1csc(-c2noc(CNCCn3cccn3)n2)c1,-114
2,Fc1cccc(N2CCCC3(CN(Cc4ccncc4)CCO3)C2)c1 (centres undefined),38.4
3,Cc1noc(Cl)c1CCC(=O)N1CCN(c2ccccc2)CC1,53
4,CN(C)CC1CSCCCN1C(=O)c1ccc(C(C)(C)C)cc1 (centres undefined),2.97
5,Cc1nc(CN2CCCC(CCc3c(F)cccc3F)C2)c[nH]1 (centres undefined),43.1
6,NCCn1nc(C2CCN(C(=O)CC3CCCCC3)C2)c2nccnc21 (centres undefined),-16.3
7,c1coc(-c2[nH]c3ncccc3c2CN2CCCOCC2)c1,-12.7
8,Cc1nc(CCNC2CCN(Cc3ccccc3)C2)sc1C (centres undefined),53.5
9,Cc1cnn(C2CN(c3ccccc3S(=O)(=O)C(F)(F)F)C2)c1,-111
10,Cc1nnc(NCc2ccccc2Cl)c(C#N)c1C,6.46
11,COc1cccc2c1OCC(C(=O)NCc1ncc3c(n1)CCC3)C2 (centres undefined),-33
12,Cc1cc(N2C[C@H](C3CC3)[C@@H](N)C2)nc(N2CCCCC2)n1,56.4
13,CCC(=O)c1ccc(Br)cc1NN1c2cc(Br)ccc2C(=O)C1(C)OC (centres undefined),43.1
14,Cc1ccc(CN2CCCC3(CCCN3S(C)(=O)=O)C2)s1 (centres undefined),-71.7
15,CC(Cc1ccco1)NC(=O)Nc1ccc(N(C)C)nc1 (centres undefined),-297
16,c1csc(CN2CCCN(c3ccc(Cn4ccnc4)cn3)CC2)c1,-41.4
17,O=C1NC(c2cccnc2)=NC12CCN(CCCc1ccccc1)CC2,-84.2
18,CN(CC1CCN(CCO)CC1)CC(O)c1ccc(F)cc1F (centres undefined),56.7
19,COc1ccccc1N1CCC(CNS(=O)(=O)c2c(C)nn(C)c2C)C1 (centres undefined),-22.2
20,CC(C)C[C@H](N)C(=O)N1CCSc2ccccc2C1,48
21,O=C(CSC1=NS(=O)(=O)c2cc(F)ccc2N1)Nc1ccc(Cl)c(Cl)c1,-21.5
